Screening results: PubChem BioAssay, National Center for Advancing Translational Sciences (NCATS)
DT40 TDP1 CPT = DT40-hTDP1 cell growth loss with CPT | chicken DT40 Tdp1-/-;hTDP1 cells + 20 nM CPT, ATP luminescence, 48 h | Potency, µM (titrated, usually from 46.2 µM), hits mostly inhibitors | 420,000 compounds, 12% hits | AID 686979; note: nearly all actives have a fitted effect of over 55% in size
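Chicken DT40 Tdp1-/- cells stably complemented with human TDP1 were seeded at 400 cells/well in medium containing 20 nM camptothecin, exposed to pin-transferred compounds, and grown at 37 °C for at least 48 hr. Viability was read as ATP luminescence.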
DT40 TDP1 no CPT = qHTS for Inhibitors of human tyrosyl-DNA phosphodiesterase 1 (TDP1): qHTS in cells in absence of CPT | 420,000 compounds, 15% hits | DT40 Tdp1-/- hTDP1 cells, no CPT, ATP luminescence, 48 h | Potency, µM (highest dose often 46.2 µM), hits mostly inhibitors; note: nearly all actives have a fitted effect of over 55% in size
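DT40 Tdp1-/-;hTDP1 cells, no CPT (DMSO vehicle only), 400 cells/well; compounds pin-transferred; ≥48 hr, 37 °C; CellTiter-Glo 30 min RT dark, luminescence read.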
HT1080 IDH1KD tx = HT-1080 IDH1 knockdown cell toxicity (counter line); HT-1080 IDH1 knockdown viability, ATP luminescence, 48 h; Potency, µM (highest dose often 46.1 µM), usual class: cytotoxic; 360,000 compounds, 2% hits; AID 686971
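Viability of IDH1-knockdown HT-1080 fibrosarcoma cells was assessed by CellTiter-Glo after 48 h at 37 °C with titrated compound; concentration-effect curves were classified by fit quality and response size.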
IL1B secr inh = blocks inflammasome-driven IL-1 beta release; 360,000 compounds, 4.7% hits; activity change, % at 57.5 µM; THP-1 LPS/ATP IL-1B secretion, AlphaLISA, 16 h; hits give low values; in the data active = activity change below about -50%; inconclusive = mostly about -30% to -49%
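Secreted IL-1B measured by AlphaLISA bead assay after 16 h compound exposure of THP-1 cells; compounds (final up to 57.5 uM) added 1 h before LPS (250 ng/mL) and ATP (1.25 mM) stimulation; lower signal means less secretion.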
HT1080-NT tox = kills 2HG-producing HT-1080-NT fibrosarcoma cells; HT-1080-NT fibrosarcoma viability, CellTiter-Glo ATP luminescence, 48 h; 360,000 compounds, 1.6% hits; AID 686970; Potency, µM (highest dose often 46.1 µM), actives largely listed as cytotoxic;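 note: NT is the 2HG producing partner of a matched IDH1 knockdown line; nearly all actives have a fitted effect of over 55% in size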
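Viability of the 2HG-overproducing fibrosarcoma line after 48 hours of compound exposure at 37 degrees C was determined by luminescence with CellTiter-Glo, and concentration-effect curves were then fitted and categorized.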
Hits are given with their value; [ ] = remark or other dose. The list is not random: actives were taken first. Their share in the collection is about 19%. Unless noted, calls come from the whole dose curve; as a rule, active = well fitted curve in the direction sought with a large enough effect; inconclusive = small, poorly fitted or top-dose-only effect, or another doubt; inactive = no such curve, though single readings can be large; an effect the other way counts as inactive or inconclusive.

For Cc1cccc2c(CC(=O)Nc3ccccc3)noc12 the results were DT40 TDP1 CPT inactive, DT40 TDP1 no CPT inactive, HT1080 IDH1KD tx inactive, IL1B secr inh inactive and HT1080-NT tox inactive.
Screening O=C(CCc1nc(-c2ccccc2)no1)NC1CCCCCC1 returned DT40 TDP1 CPT inactive, DT40 TDP1 no CPT inactive, HT1080 IDH1KD tx inactive, IL1B secr inh inactive and HT1080-NT tox inactive.
Screening CCOc1ccc(CNS(=O)(=O)c2ccc3[nH]c4c(c3c2)CCCC4)cc1OC returned DT40 TDP1 CPT inconclusive and DT40 TDP1 no CPT 23µM.
`Nc1c(C(=O)N/N=C/c2ccc(Cl)cc2)cnn1-c1ccccc1` gave DT40 TDP1 CPT inactive, DT40 TDP1 no CPT inactive, HT1080 IDH1KD tx inconclusive, IL1B secr inh inactive and HT1080-NT tox inactive.
`COc1ccc(C(=O)NCc2csc(-c3cccs3)n2)cc1` gave DT40 TDP1 CPT inactive, DT40 TDP1 no CPT inactive, HT1080 IDH1KD tx inactive, IL1B secr inh inactive and HT1080-NT tox inactive.
Cc1ccnc(NC(=O)c2oc3ccccc3c2C)c1 was read as DT40 TDP1 CPT inconclusive, DT40 TDP1 no CPT inconclusive, HT1080 IDH1KD tx inactive, IL1B secr inh inactive and HT1080-NT tox inactive.
Screening Cc1c(C(=O)Nc2ccc(-n3c(C)nc4ccccc4c3=O)cc2)cccc1[N+](=O)[O-] returned DT40 TDP1 CPT 13µM and DT40 TDP1 no CPT 7.3µM.
For COc1ccccc1Nc1ncc(C(=O)N2CCC(C(N)=O)CC2)c2ccccc12 the results were DT40 TDP1 CPT inactive, DT40 TDP1 no CPT inactive, HT1080 IDH1KD tx inactive, IL1B secr inh inactive and HT1080-NT tox inactive.
`O=S(=O)(c1cccc(-c2nnc(SCc3nc4ccccc4s3)o2)c1)N1CCOCC1` gave DT40 TDP1 CPT 18µM, DT40 TDP1 no CPT inconclusive, HT1080 IDH1KD tx inactive, IL1B secr inh inactive and HT1080-NT tox inactive.
CC(C)Oc1cccc(NC(=O)C2(C)CCN2C(=O)C(C)C)c1 (stereo unspecified) was read as DT40 TDP1 CPT inactive, DT40 TDP1 no CPT inactive, HT1080 IDH1KD tx inactive, IL1B secr inh inactive and HT1080-NT tox inactive.
`COC(=O)C1=C(C)N(Cc2ccccc2)C(=NCC2CC2)N[C@H]1c1ccccc1` gave DT40 TDP1 CPT 21µM, DT40 TDP1 no CPT 23µM, HT1080 IDH1KD tx inactive, IL1B secr inh inactive and HT1080-NT tox inactive.
Cc1ccccc1NC(=O)C(C)OC(=O)c1ccccc1C(=O)N(C)c1ccccc1 (stereo unspecified) was read as DT40 TDP1 CPT inactive, DT40 TDP1 no CPT inactive, HT1080 IDH1KD tx inactive, IL1B secr inh inactive and HT1080-NT tox inactive.
Screening CCOc1ccc(-c2nnc(SCC(=O)NC3CCCCC3)nc2-c2ccc(OCC)cc2)cc1 returned DT40 TDP1 CPT inactive and DT40 TDP1 no CPT inactive.
CC1Cc2ccccc2N1C(=O)c1cc2c(=O)n3ccccc3nc2n1C (stereo unspecified) was read as DT40 TDP1 CPT 11.6µM, DT40 TDP1 no CPT inconclusive, HT1080 IDH1KD tx inactive, IL1B secr inh inactive and HT1080-NT tox inactive.
For COc1cc2c(c(OC)c1)C(c1cc(OC)c(OC)c(OC)c1)CC(=O)N2 (stereo unspecified) the results were DT40 TDP1 CPT inactive and DT40 TDP1 no CPT inactive.
Screening COc1ccc(NS(=O)(=O)c2ccc(C(=O)N3CCN(c4ccc(F)cc4)CC3)cc2)cc1 returned DT40 TDP1 CPT 10µM, DT40 TDP1 no CPT 4.6µM, HT1080 IDH1KD tx inactive, IL1B secr inh inactive and HT1080-NT tox inactive.
For CC(=O)c1cccc2c(O)c(C3=Nc4ccccc4C3=O)[nH]c12 the results were DT40 TDP1 CPT 18µM, DT40 TDP1 no CPT 15µM, HT1080 IDH1KD tx inconclusive, IL1B secr inh inactive and HT1080-NT tox inactive.
N#C/C(=N\Nc1cccc([N+](=O)[O-])c1)C(=O)c1ccc(Br)cc1 was read as DT40 TDP1 CPT 5.8µM, DT40 TDP1 no CPT 6.5µM, HT1080 IDH1KD tx 2.6µM, IL1B secr inh -64 and HT1080-NT tox 5.8µM.
`Cc1nc([N+](=O)[O-])c(Br)n1Cc1ccccc1` gave DT40 TDP1 CPT 5.17µM, DT40 TDP1 no CPT 6.51µM, HT1080 IDH1KD tx inconclusive, IL1B secr inh inactive and HT1080-NT tox inconclusive.
For CCc1ccc(CN(Cc2ccco2)C(=O)c2ccc(OC)cc2)cc1 the results were DT40 TDP1 CPT inconclusive and DT40 TDP1 no CPT 23µM.
For Cc1c(C(=O)NCc2ccco2)cnn1-c1ncc2c(n1)-c1ccccc1CC2 the results were DT40 TDP1 CPT inactive[9.04 µM] and DT40 TDP1 no CPT inconclusive.
For CCOC(=O)C1CCCN(C(=O)Cn2ncc3c([nH]c4ccccc43)c2=O)C1 (stereo unspecified) the results were DT40 TDP1 CPT inconclusive, DT40 TDP1 no CPT inconclusive, HT1080 IDH1KD tx inactive, IL1B secr inh -84 and HT1080-NT tox inactive.
Screening Cn1c(SCc2ccc(F)cc2)nc2ccc(C(=O)NCc3ccccc3)cc21 returned DT40 TDP1 CPT inactive and DT40 TDP1 no CPT inactive.
`CCC(C)c1ccc(NC(=O)COc2c(F)c(F)c(C(F)(F)F)c(F)c2F)cc1` (stereo unspecified) gave DT40 TDP1 CPT inconclusive, DT40 TDP1 no CPT inconclusive, HT1080 IDH1KD tx inactive, IL1B secr inh -77 and HT1080-NT tox inactive.
Cc1cc(C(=O)NC2CCCCC2)c(C)n1-c1ccc(F)cc1 was read as DT40 TDP1 CPT inconclusive, DT40 TDP1 no CPT inconclusive, HT1080 IDH1KD tx inactive, IL1B secr inh -83 and HT1080-NT tox inactive.
`COc1ccc(Oc2nc(-c3cccnc3)nc3ccccc23)cc1` gave DT40 TDP1 CPT inconclusive, DT40 TDP1 no CPT inconclusive, HT1080 IDH1KD tx inactive, IL1B secr inh inconclusive and HT1080-NT tox inactive.
Screening COC(=O)c1cccc(CN2C(=O)SC(Nc3ccc(Br)cc3)C2=O)c1 (stereo unspecified) returned DT40 TDP1 CPT inactive and DT40 TDP1 no CPT inactive.
`COc1cccc(CN2CCN(C(c3ccccc3)c3ccccc3)CC2)c1O` gave DT40 TDP1 CPT inconclusive, DT40 TDP1 no CPT 21µM, HT1080 IDH1KD tx inactive, IL1B secr inh inactive and HT1080-NT tox inactive.
